The results in this text go back to PubChem BioAssay (EPA / NIEHS).

Results filed as inconclusive are left out. Activity calls are given as the source filed them. The calls were made as follows, unless noted: active = hit-call score of the fitted dose curve at least 0.9, where 1 is the maximum; inactive = score below 0.9.

Read-out in assay [1]: solute carrier (SLC22A1), SLC22A1 (gene 6580)
Kind of assay: LTEA_HepaRG_SLC22A1: Life Technologies and Expression Analysis (LTEA) Assay for solute carrier (SLC22A1) using HepaRG (AID 2283524). The settings on record: mRNA level, 48 h; actives raise or lower the signal. Summed up:
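HepaRG (human liver line), 48 h dosing in serum-free induction medium; 8 conc., half-log down from 100 uM, 0.5% DMSO vehicle, duplicates. Endpoint: SLC22A1 mRNA, qRT-PCR, housekeeping-normalized; gain/loss fit vs DMSO.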

Read-out in assay [2]: Pyruvate Dehydrogenase Kinase 4 (PDK4), PDK4 (gene 5166)
In words: LTEA_HepaRG_PDK4: Life Technologies and Expression Analysis (LTEA) Assay for Pyruvate Dehydrogenase Kinase 4 (PDK4) using HepaRG (AID 2283525). Conditions: mRNA level, 48 h; actives raise or lower the signal. The gist of the method: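 In this multiplexed human HepaRG expression assay, cells are treated 48 h with test chemicals across an eight-point range starting at 100 uM. PDK4 mRNA changes, normalized to ACTB/GAPDH/POLR2A, are fitted in both directions relative to vehicle.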

Read-out in assay [3]: NAD(P)H dehydrogenase [quinone] 1 (NQO1), NQO1 (gene 1728)
In words: LTEA_HepaRG_NQO1: Life Technologies and Expression Analysis (LTEA) Assay for NAD(P)H dehydrogenase [quinone] 1 (NQO1) using HepaRG (AID 2283526). The settings on record: mRNA level, 48 h; actives raise or lower the signal. Summed up: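 Differentiated human HepaRG cells in serum-free induction medium, dosed in duplicate for 48 h at 8 half-log concentrations up to 100 uM in 0.5% DMSO. NQO1 mRNA by qRT-PCR normalized to ACTB, GAPDH, POLR2A; bidirectional fit versus DMSO baseline.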

Read-out in assay [4]: Nuclear factor erythroid 2-related factor 2 (Homo sapiens) (UniProt Q16236)
Kind of assay: LTEA_HepaRG_NFE2L2: Life Technologies and Expression Analysis (LTEA) Assay for Nuclear factor erythroid 2-related factor 2 (NFE2L2) Transcription Factor using HepaRG (AID 2283527).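 Also: TaqMan qRT-PCR transcript level normalised to ACTB GAPDH and POLR2A housekeeping genes.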 Conditions: mRNA level, 48 h; actives raise or lower the signal. The gist of the method:
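Transcript level of NFE2L2 is the read-out, measured by microfluidic TaqMan qRT-PCR and normalized to three housekeeping genes. Human HepaRG cultures received test chemical for 48 h at up to 100 uM in half-log steps. Gain or loss of signal is fitted relative to 0.5% DMSO.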

Read-out in assay [5]: succinate dehydrogenase complex iron sulfur subunit B (SDHB), SDHB (gene 6390)
Kind of assay: LTEA_HepaRG_SDHB: Life Technologies and Expression Analysis (LTEA) Assay for succinate dehydrogenase complex iron sulfur subunit B (SDHB) using HepaRG (AID 2283528). Conditions: mRNA level, 48 h; actives raise or lower the signal. Summed up: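 HepaRG cells (~100,000/well, plated 48 h) exposed in duplicate for 48 h in serum-free induction medium to 8-point half-log series from 100 uM in 0.5% DMSO; mRNA by qRT-PCR normalised to ACTB, GAPDH, POLR2A; bidirectional fit versus DMSO.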

Read-out in assay [6]: Signal transducer and activator of transcription 3 (Homo sapiens) (UniProt P40763)
Kind of assay: LTEA_HepaRG_STAT3: Life Technologies and Expression Analysis (LTEA) Assay for Signal transducer and activator of transcription (STAT3) using HepaRG (AID 2283529). Conditions: mRNA level, 48 h; actives raise or lower the signal. The gist of the method:
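Read-out is STAT3 mRNA level by qRT-PCR, normalized to three housekeeping genes, in human HepaRG liver cells treated for 48 h. Concentrations ran from 100 uM downward in half-log steps; curves were fitted for gain or loss relative to 0.5% DMSO.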

Read-out in assay [7]: solute carrier (SLCO1B1), SLCO1B1 (gene 10599)
Kind of assay: LTEA_HepaRG_SLCO1B1: Life Technologies and Expression Analysis (LTEA) Assay for solute carrier (SLCO1B1) using HepaRG (AID 2283530). Conditions: mRNA level, 48 h; actives raise or lower the signal. The gist of the method: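 Gain or loss of SLCO1B1 mRNA is fitted against the 0.5% DMSO vehicle in human HepaRG liver cells treated 48 h at up to 100 uM in half-log steps. Expression comes from qRT-PCR normalized to endogenous controls.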

Read-out in assay [8]: sulfotransferase 2A1 (SULT2A1), SULT2A1 (gene 6822)
Kind of assay: LTEA_HepaRG_SULT2A1: Life Technologies and Expression Analysis (LTEA) Assay for sulfotransferase 2A1 (SULT2A1) using HepaRG (AID 2283531). Conditions: mRNA level, 48 h; actives raise or lower the signal. The gist of the method: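 Cells were plated and cultured 48 h, switched to serum-free induction medium, then dosed in duplicate for 48 h (8 concentrations, max 100 uM). RNA was isolated and SULT2A1 expression measured by qRT-PCR; gain or loss of signal fitted relative to DMSO.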

Read-out in assay [9]: Transforming Growth Factor (TGFA), TGFA (gene 7039)
Kind of assay: LTEA_HepaRG_TGFA: Life Technologies and Expression Analysis (LTEA) Assay for Transforming Growth Factor (TGFA) using HepaRG (AID 2283532). Conditions: mRNA level, 48 h; actives raise or lower the signal. The gist of the method:
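HepaRG (human liver line), 48 h exposure, 8 conc. half-log down from 100 uM, 0.5% DMSO vehicle, duplicates; serum-free induction medium. TGFA mRNA by TaqMan qRT-PCR, ACTB/GAPDH/POLR2A normalization; gain/loss fit vs DMSO.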

Read-out in assay [10]: Transforming Growth Factor (TGFB1), TGFB1 (gene 7040)
Kind of assay: LTEA_HepaRG_TGFB1: Life Technologies and Expression Analysis (LTEA) Assay for Transforming Growth Factor (TGFB1) Transporter using HepaRG (AID 2283533). Conditions: mRNA level, 48 h; actives raise or lower the signal. Summed up:
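Expression change of TGFB1 in human HepaRG cells is measured after a 48 h chemical exposure, up to 100 uM in 0.5% DMSO vehicle. Curves are fitted in both directions relative to the DMSO baseline.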

Read-out in assay [11]: TIMP1, TIMP1 (gene 7076)
Kind of assay: LTEA_HepaRG_TIMP1: Life Technologies and Expression Analysis (LTEA) Assay for TIMP1 using HepaRG (AID 2283534). Conditions: mRNA level, 48 h; actives raise or lower the signal. Summed up: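 We dosed human liver HepaRG cultures for 48 hours with up to 100 uM test chemical and measured TIMP1 expression by qRT-PCR. Activity in either direction is fitted relative to the 0.5% DMSO vehicle.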

Read-out in assay [12]: Tumor necrosis factor receptor 1 (TNFRSF1A), TNFRSF1A (gene 7132)
Kind of assay: LTEA_HepaRG_TNFRSF1A: Life Technologies and Expression Analysis (LTEA) Assay for Tumor necrosis factor receptor 1 (TNFRSF1A) using HepaRG (AID 2283535). Conditions: mRNA level, 48 h; actives raise or lower the signal. The gist of the method:
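Expression of TNFRSF1A in human HepaRG liver cells was measured by qRT-PCR 48 h after chemical dosing (maximum 100 uM). Bidirectional curve fitting used 0.5% DMSO as baseline.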

Read-out in assay [13]: Thyroid Hormone Responsive (THRSP), THRSP (gene 7069)
Kind of assay: LTEA_HepaRG_THRSP: Life Technologies and Expression Analysis (LTEA) Assay for Thyroid Hormone Responsive (THRSP) using HepaRG (AID 2283536). Conditions: mRNA level, 48 h; actives raise or lower the signal. Summed up:
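mRNA induction or loss relative to 0.5% DMSO vehicle was fitted bidirectionally across an eight-point curve whose highest exposure was 100 uM. Human HepaRG liver cells received chemicals in duplicate over 48 h before RNA extraction.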

Read-out in assay [14]: Cellular tumor antigen p53 (Homo sapiens) (UniProt P04637)
Kind of assay: LTEA_HepaRG_TP53: Life Technologies and Expression Analysis (LTEA) Assay for Tumor Protein P53 (TP53) using HepaRG (AID 2283537). The settings on record: mRNA level, 48 h; actives raise or lower the signal. Summed up: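 Differentiated HepaRG cells in serum-free induction medium exposed 48 h in duplicate to 8 half-log concentrations, top 100 uM, 0.5% DMSO. TP53 mRNA by TaqMan qRT-PCR (Fluidigm), normalized to ACTB, GAPDH, POLR2A; fitted bidirectionally versus DMSO.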

Read-out in assay [15]: UDP glucuronosyltransferase (UGT1A1), UGT1A1 (gene 54658)
In words: LTEA_HepaRG_UGT1A1: Life Technologies and Expression Analysis (LTEA) Assay for UDP glucuronosyltransferase (UGT1A1) using HepaRG (AID 2283538). The settings on record: mRNA level, 48 h; actives raise or lower the signal. The gist of the method: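 HepaRG cells, 0.5% DMSO vehicle, 48 h exposure in serum-free induction medium to 8-point half-log series topping at 100 uM, in duplicate. UGT1A1 mRNA by Fluidigm qRT-PCR, normalized to ACTB/GAPDH/POLR2A; bidirectional fit versus DMSO.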

Read-out in assay [16]: UDP glucuronosyltransferase (UGT1A6), UGT1A6 (gene 54578)
Kind of assay: LTEA_HepaRG_UGT1A6: Life Technologies and Expression Analysis (LTEA) Assay for UDP glucuronosyltransferase (UGT1A6) using HepaRG (AID 2283539). Conditions: mRNA level, 48 h; actives raise or lower the signal. The gist of the method: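 Endpoint is UGT1A6 transcript induction or loss in a human liver cell line, quantified by TaqMan qRT-PCR 48 h after dosing. Concentrations ran from 100 uM downward in half-log steps in 0.5% DMSO; activity was fitted in both directions versus vehicle.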

Read-out in assay [17]: X-box binding protein 1 (XBP1), XBP1 (gene 7494)
Kind of assay: LTEA_HepaRG_XBP1: Life Technologies and Expression Analysis (LTEA) Assay for X-box binding protein 1 (XBP1) using HepaRG (AID 2283540). Conditions: mRNA level, 48 h; actives raise or lower the signal. The gist of the method: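 Human HepaRG monolayers receive test chemical for 48 h across an eight-point half-log series starting at 100 uM. XBP1 mRNA gain or loss is scored against DMSO by qRT-PCR.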

Assay [18] in a line: LTEA_HepaRG_LDH_cytotoxicity: Cytotoxicity Assessment in the Life Technologies and Expression Analysis (LTEA) Assay (AID 2283563; active = hit-call score of the fitted dose curve at least 0.9, where 1 is the maximum). The gist of the method:
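Human HepaRG hepatic cells are treated with test chemicals for 48 h at up to 100 uM in 0.5% DMSO. Cytotoxicity is scored from medium LDH against the vehicle control.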

Assay [19] in a line: TOX21_p53_BLA_p2_viability: Viability Assessment in the Tox21 HCT-116 p53 Agonism Beta-lactamase Assay, Phase 2 (AID 2283591; active = hit-call score of the fitted dose curve at least 0.9, where 1 is the maximum;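 also: compound exposure lasted 16 h at 37 °C; actives lower the ATP signal meaning cytotoxicity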). The gist of the method:
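Cytotoxicity readout: CellTiter-Glo ATP luminescence, 30 min at room temperature, after the beta-lactamase read. Cells were HCT116 exposed 16 h at 37C to compounds pin-transferred at 217-fold dilution from DMSO stocks.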

Assay [20] can be described thus: ATG_XTT_Cytotoxicity: Cytotoxicity Assessment in the Attagene TRANS-FACTORIAL HepG2 Assay (AID 2283584; active = hit-call score of the fitted dose curve at least 0.9, where 1 is the maximum). The gist of the method: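 Transfect HepG2 with GAL4-UAS reporter units, dose compound, incubate 24 h, then measure viable cell number by XTT. Fit concentration response against DMSO baseline.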

Sequence of Nuclear factor erythroid 2-related factor 2 (Homo sapiens) (Q16236 whole entry, looked up): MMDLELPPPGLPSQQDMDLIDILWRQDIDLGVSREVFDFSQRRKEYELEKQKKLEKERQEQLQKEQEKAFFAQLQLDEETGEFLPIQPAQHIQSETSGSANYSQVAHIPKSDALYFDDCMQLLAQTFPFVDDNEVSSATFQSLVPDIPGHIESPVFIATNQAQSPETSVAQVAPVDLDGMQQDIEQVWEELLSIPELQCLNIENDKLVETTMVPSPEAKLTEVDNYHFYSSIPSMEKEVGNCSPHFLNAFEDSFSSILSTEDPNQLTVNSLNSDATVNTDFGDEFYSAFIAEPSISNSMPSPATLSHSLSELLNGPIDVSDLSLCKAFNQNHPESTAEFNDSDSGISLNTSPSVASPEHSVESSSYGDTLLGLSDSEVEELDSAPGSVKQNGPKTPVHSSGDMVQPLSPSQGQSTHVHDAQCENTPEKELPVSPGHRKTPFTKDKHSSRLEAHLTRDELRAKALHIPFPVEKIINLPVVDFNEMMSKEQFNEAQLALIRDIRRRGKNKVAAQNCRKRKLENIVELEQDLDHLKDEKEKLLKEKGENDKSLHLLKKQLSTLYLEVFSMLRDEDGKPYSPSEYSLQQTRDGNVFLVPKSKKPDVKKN
Sequence of Signal transducer and activator of transcription 3 (Homo sapiens) (P40763 whole entry, looked up): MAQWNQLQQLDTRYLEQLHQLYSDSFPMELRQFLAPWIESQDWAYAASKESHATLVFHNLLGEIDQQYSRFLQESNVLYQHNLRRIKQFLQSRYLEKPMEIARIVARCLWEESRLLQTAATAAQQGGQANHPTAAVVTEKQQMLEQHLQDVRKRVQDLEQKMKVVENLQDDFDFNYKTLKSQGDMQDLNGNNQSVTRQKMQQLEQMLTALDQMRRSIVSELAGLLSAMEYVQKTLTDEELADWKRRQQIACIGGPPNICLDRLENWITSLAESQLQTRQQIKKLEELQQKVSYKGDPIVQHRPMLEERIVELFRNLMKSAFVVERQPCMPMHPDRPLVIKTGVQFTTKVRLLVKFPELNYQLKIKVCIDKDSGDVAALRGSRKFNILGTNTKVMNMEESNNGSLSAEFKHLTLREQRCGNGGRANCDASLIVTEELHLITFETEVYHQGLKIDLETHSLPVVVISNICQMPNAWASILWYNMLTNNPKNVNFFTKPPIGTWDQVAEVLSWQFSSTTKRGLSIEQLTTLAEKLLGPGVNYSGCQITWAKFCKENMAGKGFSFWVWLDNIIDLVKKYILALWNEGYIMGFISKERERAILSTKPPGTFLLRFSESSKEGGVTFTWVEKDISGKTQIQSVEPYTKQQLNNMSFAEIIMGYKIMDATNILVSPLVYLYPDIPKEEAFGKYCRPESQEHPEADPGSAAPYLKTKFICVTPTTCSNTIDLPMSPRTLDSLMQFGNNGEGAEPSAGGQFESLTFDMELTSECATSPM
Sequence of Cellular tumor antigen p53 (Homo sapiens) (P04637 whole entry, looked up): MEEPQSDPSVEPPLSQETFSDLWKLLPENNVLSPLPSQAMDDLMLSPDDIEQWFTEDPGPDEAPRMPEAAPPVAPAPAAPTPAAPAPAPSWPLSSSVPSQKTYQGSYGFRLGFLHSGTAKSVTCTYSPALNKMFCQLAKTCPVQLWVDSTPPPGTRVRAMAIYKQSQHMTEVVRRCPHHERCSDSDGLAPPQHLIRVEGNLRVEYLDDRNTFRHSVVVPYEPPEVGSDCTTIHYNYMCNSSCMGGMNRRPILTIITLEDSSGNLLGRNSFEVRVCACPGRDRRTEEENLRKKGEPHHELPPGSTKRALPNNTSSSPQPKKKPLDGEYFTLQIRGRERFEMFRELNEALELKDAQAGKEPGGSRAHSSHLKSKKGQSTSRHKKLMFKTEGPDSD

`O=C(O)c1ccc([N+](=O)[O-])cc1`: the compound was called inactive in assay [1], in [2], in assay [3], in assay [4], in assay [5] and in [6]. For the same compound, the call in assay [7], in assay [8], in [9], in assay [10], in assay [11] and in [13] was inactive. The result in assay [14], in assay [15], in [16], in assay [17], in assay [18] and in [19] was inactive. Besides, the AC50 in [12] was 646 nM (active).

On to `C=C(C)C(=O)NCCCN(C)C`, for which, in assay [20], the compound was called inactive.

Regarding `N#Cc1ccc(CC(=NNC(=O)Nc2ccc(OC(F)(F)F)cc2)c2cccc(C(F)(F)F)c2)cc1`, the call in assay [20] was inactive.

On to `CCCC[n+]1ccccc1`, for which, in [20], the compound was classed as inactive.

With `CCCCC[Si](OCC)(OCC)OCC`, in assay [20], the compound was called inactive.

The term AC50 denotes the concentration giving half of the maximal activity seen.
